The panel holds about 83,000 compounds, 20% with a hit somewhere; the sample as a whole holds those more often.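 96-well plates, one dose, 48 hours. Percent growth reported; active if below 10.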 The source made the active and inactive calls.
tested on: SN12C renal; experiment: NCI-60 one-dose screen, 48 h (100 = growth as untreated, 0 = no growth, -100 = all killed); settings: 10 µM unless noted

SMILES	growth
CC(=O)OCC1O[C@@H](OC(C)=O)[C@@H](NC(=O)NS(=O)(=O)c2ccccc2)C(OC(C)=O)[C@@H]1OC(C)=O (some centres undefined)	97.2% (inactive)
CC(=O)Nc1nc(C)c(C(=O)N/N=C/N2CCCCC2)s1	106% (inactive)
Cc1ccc(NCc2cn(-c3ccc(C(=O)O)cc3)nc2-c2ccc(C(=O)O)cc2)cc1	108% (inactive)
CC(C)CSc1nc(-c2ccc(F)cc2)c(C#N)c(N2CCCCC2)n1	105% (inactive)
COc1ccc(/C=N/c2cc(C(C)(C)C)nn2-c2ccccc2)cc1	102% (inactive)
CC[C@H](Nc1ncnc2nc[nH]c12)c1nc2cccc(NCc3ccc(C(=O)NO)nc3)c2c(=O)n1-c1ccccc1	38.9% (inactive)
COc1ccc(CN2C(=O)/C(=C\C(=O)c3ccc(OCCN4CCCC4)cc3)c3ccccc32)cc1	49.8% (inactive)
COC1=C(OC)C(=O)c2ccccc2C1=O	108% (inactive)
CCC(C)C1NC(=O)C(CC(C)C)NC(=O)C(C)NC(=O)C(C(C)C)NC(=O)C(CCCCN)NC(=O)C(CC(C)C)NC(=O)C(C(C)C)NC(=O)[C@H](C)NC(=O)C(C(C)CC)NC(=O)C(CCCN=C(N)N)NC(=O)C(CCCCN)NC(=O)C(CCCN=C(N)N)NC(=O)C(CCCCN)NC(=O)C([C@H](C)CC)NC(=O)C(CCCCN)NC1=O (some centres undefined)	10.9% (inactive)
